DT40 TDP1 CPT – growth inhibition of DT40 Tdp1-/-;hTDP1 cells with camptothecin (screen for TDP1 inhibitors); chicken DT40 Tdp1-/-;hTDP1 cells + 20 nM CPT, ATP luminescence, 48 h; Potency, µM (series often up to 46.2 µM), for inactives: at the top dose activity change, negative = growth inhibition, hits mostly inhibitors; 420,000 tested, 12% active; further: potency means the concentration at half of the fitted maximal effect; nearly all actives have a fitted effect of over 55% in size
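Cell growth measured by CellTiter-Glo luminescence after a minimum 48 h, 37 C compound exposure with 20 nM CPT in Tdp1-knockout DT40 cells stably expressing hTDP1, seeded 400/well; qHTS titration format.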
TDP1 cell noCPT – qHTS for Inhibitors of human tyrosyl-DNA phosphodiesterase 1 (TDP1): qHTS in cells in absence of CPT. DT40 Tdp1-/- hTDP1 cells, no CPT, ATP luminescence, 48 h. 420,000 tested, 15% active. Potency, µM (titrated, usually from 46.2 µM), for the others: at the top dose activity change, negative = growth inhibition, actives largely listed as inhibitors; further: potency means the concentration at half of the fitted maximal effect; nearly all actives have a fitted effect of over 55% in size
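Luminescent ATP content (CellTiter-Glo) served as the growth readout. Knockout chicken DT40 cells expressing human TDP1 were exposed to compounds without camptothecin for a minimum 48 hr at 37 °C.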
Gal4-VP16 FLuc – inhibits Gal4-VP16 luciferase reporter, ROR gamma counter-screen | Drosophila S2 Gal4-VP16 UAS-luciferase, luminescence, 20 h | Potency, µM (doses to about 53.6 µM), without a hit: at the highest dose activity, negative = inhibition, usual class: inhibitors | 310,000 tested, 3.5% active | AID 2546;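 further: Gal4-VP16 expression switched on by copper sulfate through the metallothionein promoter; potency means the concentration at half of the fitted maximal effect; nearly all actives have a fitted effect of over 50% in size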
IL-1B inflam inh – inhibitors of inflammasome signaling (IL-1 beta secretion) | THP-1 LPS/ATP IL-1B secretion, AlphaLISA, 16 h; active compounds read low | activity change, % at 57.5 µM | 360,000 tested, 4.7% active; in the data active means activity change below about -50%; inconclusive means mostly about -30% to -49%
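THP-1 cells pretreated 1 hr with compounds (up to 57.5 uM final), then stimulated with LPS (250 ng/mL final) plus ATP (1.25 mM final); secreted IL-1B measured by AlphaLISA after 16 hr, decreased signal indicating inhibition.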
LDHA block – blocks human lactate dehydrogenase A; purified LDHA, NADH/diaphorase-resazurin fluorescence; active compounds read low; activity change, % (values are at about 110 or 230 µM); AID 1347041; 480,000 tested, 0.15% active; P00338; in the data active means activity change below about -30%; inconclusive means mostly about -25% to -30%;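 further: plate controls were DMSO wells for no effect and wells without enzyme for full effect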
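Enzyme activity of human lactate dehydrogenase 5 (2 nM; 0.06 mM NADH, 0.2 mM pyruvate, 5 min, RT) is measured via a resazurin/diaphorase fluorescence readout of residual NADH.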
RORg inh – ROR gamma (mouse) transcription inhibition; P51450; Drosophila S2 Gal4-RORgamma UAS-luciferase reporter, 20 h; Potency, µM (highest dose often 53.6 µM), inactives show at the highest dose activity change, negative = inhibition, usual class: inhibitors; 310,000 tested, 5.4% active; AID 2551; further: potency means the concentration at half of the fitted maximal effect; nearly all actives have a fitted effect of over 60% in size
Target sequence (P51450 whole entry, looked up, the tested form may be a part): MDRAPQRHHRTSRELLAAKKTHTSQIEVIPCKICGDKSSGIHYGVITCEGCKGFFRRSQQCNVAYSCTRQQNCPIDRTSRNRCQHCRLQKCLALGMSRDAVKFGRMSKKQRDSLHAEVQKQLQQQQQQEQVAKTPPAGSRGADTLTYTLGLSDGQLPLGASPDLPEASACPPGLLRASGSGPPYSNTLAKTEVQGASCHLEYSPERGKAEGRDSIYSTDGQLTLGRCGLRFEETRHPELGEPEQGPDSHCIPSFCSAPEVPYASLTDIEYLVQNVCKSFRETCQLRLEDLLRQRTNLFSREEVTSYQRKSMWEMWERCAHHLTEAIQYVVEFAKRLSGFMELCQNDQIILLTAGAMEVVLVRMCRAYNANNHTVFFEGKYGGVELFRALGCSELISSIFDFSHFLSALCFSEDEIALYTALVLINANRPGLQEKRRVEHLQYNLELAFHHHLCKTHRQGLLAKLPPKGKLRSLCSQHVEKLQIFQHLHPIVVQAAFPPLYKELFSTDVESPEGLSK
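A Gal4/UAS one-hybrid system in insect cells: metallothionein-promoter Gal4–ROR gamma fusion plus Photinus luciferase reporter. Copper sulfate 700 uM final, 20 hr ambient incubation, luminescent detection after 10 min with reagent.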
The depositor's hits bear a star; ? = inconclusive; nt = not tested or not shown; [ ] = another dose, or the depositor's remark. The list is not random: actives were taken first. Their share in the collection is about 18%. Unless noted, the call rests on the fitted dose curve; in most records, active means well fitted curve in the direction sought with a large enough effect; inconclusive means small, poorly fitted or top-dose-only effect, or another doubt; inactive means no such curve, though single readings can be large; an effect the other way counts as inactive or inconclusive. Unless noted, on the % scale 0 is the no-effect control and ±100 the full control effect.

SMILES | DT40 TDP1 CPT | TDP1 cell noCPT | Gal4-VP16 FLuc | IL-1B inflam inh | LDHA block | RORg inh
CCCCN(CCCC)C(=O)c1cc2ccccc2c(=O)o1 | ? | 16µM* | -11% | 6 | -3 | 40%
O=C1CC(c2ccc(OCc3ccc(F)cc3)cc2)c2cn[nH]c2N1 (stereo not given) | nt | nt | nt | nt | 0 | nt
Cc1ccc2c(c1)C(C)(C)C1(/C=C/c3ccc(Cl)cc3)NC(=O)CN21 (stereo not given) | nt | nt | nt | nt | -6 | nt
Cc1ccc2c(c1)CCCN2C(=O)c1cc(C)nc2ccccc12 | nt | nt | nt | nt | 3 | nt
O=C(O)c1ccc(N=Cc2c(O)ccc3ccccc23)cc1 | 0% | -21% | ? | 8 | 1 | 12%[1.91 µM]
NC(=O)c1ccc(S(=O)(=O)NCCc2ccc(-n3cccn3)cc2)cc1 | nt | nt | nt | nt | -4 | nt
Fc1ccc(-c2[nH]ncc2CNCc2cccc(Cn3cccn3)c2)cc1 | nt | nt | nt | nt | 3 | nt
CCOC(CNC(=O)CS(=O)Cc1nc(-c2ccccc2)oc1C)OCC (stereo not given) | nt | nt | nt | nt | 11 | nt
O=C(CSC1CCCC1)NCc1cccs1 | nt | nt | nt | nt | -3 | nt
Cc1cccc(N2CCN(C(C(=O)O)c3cn(C)c4cc(C(=O)O)ccc34)CC2)c1C (stereo not given) | nt | nt | nt | nt | 0 | nt
O=C(COc1ccc(F)cc1)Nc1c(C(=O)N2CCC(N3CCCCC3)CC2)oc2ccccc12 | ? | 7.3µM* | 4% | ? | -1 | 6%
COc1ccc(Nc2c(-c3ccc(C)o3)nc3ccc(Cl)cn23)cc1 | 7.3µM* | 18µM* | nt | nt | -3 | nt
Cc1cccc(Cn2c(C)c(C)c3cc(C(=O)NCc4ccc(C)o4)ccc32)c1 | ? | ? | nt | nt | 10 | nt
COc1cc2nc(C#N)nc(N)c2cc1OC | ? | 20µM* | nt | nt | -2 | nt
Cc1ccc(NC(=O)c2cc(-c3cc(Cl)ccc3O)n[nH]2)cc1C | -11% | -24% | -5% | -24 | -4 | 2%
CC(C)CC1=C/C(=C/c2ccc(-c3ccccc3)o2)C(=O)O1 | ? | 16µM* | 6% | 0 | 2 | 14%
COCc1nnc(NC(=O)c2ccc(S(=O)(=O)N(C)C3CCCCC3)cc2)o1 | ? | ? | 4.5µM* | 25 | -1 | 1.6µM*
N#Cc1ccc(OCC(=O)N2CCN(S(=O)(=O)c3ccc(Cl)s3)CC2)cc1 | 16µM* | ? | nt | ? | -1 | nt
O=Cc1ccc(OCc2ccc(Cl)cc2)c(Br)c1 | nt | nt | nt | nt | 6 | nt
CC(C)CC(COCc1ccc([N+](=O)[O-])cc1)N1CCN(C(=O)c2ccc(C(F)(F)F)cc2)CCC1=O (stereo not given) | 18µM* | ? | -6% | ? | 1 | -2%
CCN(CC)c1ccc(S(=O)(=O)N2CCOCC2)cc1NC(=O)COC(=O)/C=C/c1ccccc1 | 18µM* | ? | nt | 2 | -6 | nt
O=C(O)c1cccc(NC(=O)c2ccccc2)c1 | -18% | 3% | nt | -14 | 0 | nt
O=C(Cc1c[nH]c2ccccc12)N/N=C/c1ccc(F)cc1 | 16µM* | 21µM* | 4% | -15 | -1 | 27%
CC(C)n1cc(/C=N\NC(=O)c2cc3c(ccc4ccccc43)o2)c2ccccc21 | ? | ? | -25% | -25 | -11 | ?
COc1ccccc1N1C(=O)c2ccccc2NC1c1ccncc1 (stereo not given) | -9% | 2% | -2% | 28 | 4 | 40%
SMILES | DT40 TDP1 CPT | TDP1 cell noCPT | Gal4-VP16 FLuc | IL-1B inflam inh | LDHA block | RORg inh
CC(=O)Nc1ccc(NC(=O)c2cc(C3CC3)nc3c2cnn3C(C)C)cc1 | 29µM* | ? | nt | -9 | -5 | nt
C=CCn1c(SCC(=O)Nc2ccc(Cl)cn2)nnc1C1CC1 | 29% | 19% | 1% | 40 | -2 | 12%
Cc1c(/C=C/C(=O)c2ccccc2)cnn1C | ? | ? | -17% | -18 | -5 | -9%
CC(=O)Oc1ccc(N(C(C)=O)S(=O)(=O)c2ccc(C)cc2C)c2ccccc12 | 23µM* | ? | ? | 88 | 4 | ?
Cc1c(O)ccc2c(=O)c(-c3cnn(-c4ccccc4)c3)c(C(F)(F)F)oc12 | nt | nt | nt | nt | -22 | nt
O=C(Nc1ccc(N2CCN(C(=O)c3cccs3)CC2)cc1)c1ccccc1Cl | 15µM* | 12µM* | -5% | -57* | -1 | 29%
CCCc1oc2ccc(NS(=O)(=O)c3ccc(OCC)cc3)cc2c1C(=O)OCC | 6.5µM* | 5.8µM* | nt | nt | -1 | nt
CN(C)c1ccc(Nc2ncnc3sc4c(c23)CCCC4)cc1 | ? | 23µM* | nt | nt | 3 | nt
CCc1ccccc1-n1ncc(C(=O)Nc2ccc(OC)cc2)c1C | -7% | ? | nt | -65* | -8 | nt
COc1cc(NC(=O)COc2ccc(Cl)cc2)ccc1NC(=O)C(C)C | ? | ? | -4% | -18 | -8 | -11%
Cc1cccc(C(=O)OC(C)C(=O)c2ccc(F)cc2)c1O (stereo not given) | nt | nt | nt | nt | 10 | nt
C=CCn1c(-n2nc(C)c(C)c2C)nc2c1c(=O)[nH]c(=O)n2C | nt | nt | nt | nt | 8 | nt
COc1ccc(CNCC(O)(c2ccc(Cl)cc2)c2ccc(Cl)cc2)cc1OC | 15µM* | 6.5µM* | ? | ? | 6 | -127%
Nc1nc2n[nH]nc2c(=O)[nH]1 | 7.3µM* | 7.3µM* | 4%[17 µM] | 41 | 1 | 1%[16.9 µM]
CCN(Cc1ccccc1)C(=O)Cn1c(=O)n(-c2ccccc2)c(=O)c2c1c1cc(C)ccc1n2C | 9.2µM* | 3.7µM* | nt | nt | 1 | nt
CC(C)(C)N(Cc1ccccc1)C(=O)COC(=O)C1CC1 | -6% | -21% | nt | -13 | -2 | nt
CCCN(CC(=O)Nc1ccccc1OC)C(=O)c1cnc(Cl)c(Cl)c1 | -27% | ? | -6% | 18 | -2 | 20%
Cc1ccn2c(Nc3ccccc3C)c(-c3ccccc3)nc2c1 | 21µM* | ? | nt | nt | -6 | nt
COc1cc(N=CC2=C(O)c3ccccc3C2=O)cc(OC)c1 | -7% | -26% | 27% | 0 | 10 | ?
CCn1nc(C(=O)N2CCNC(=O)C2)c2ccccc2c1=O | nt | nt | nt | nt | 1 | nt
Cc1ccc(-c2nnc(Nc3cccc(Br)c3)c3ccccc23)cc1S(=O)(=O)N1CCN(C)CC1 | 13µM* | 18µM* | nt | nt | -7 | nt
O=C(Nc1cc(Cl)cc(Cl)c1)C(c1ccccc1)N1CCN(C(=O)C2CC2)CC1 (stereo not given) | nt | nt | nt | nt | 7 | nt
Cc1ccc(C)c(N=C2CCCN2Cc2ccccc2)c1C#N | ? | 16µM* | 0% | 6 | 1 | 39%
CCOC(=O)c1c(C)[nH]c(C(=O)OCC(=O)c2ccccc2)c1C | ? | ? | nt | -13 | -2 | nt

From PubChem
